Test results taken from paper PMC4336329 (PLoS ONE, 2015).
Out of some 310,000 compounds screened, about 14,000 (4.5%) showed an effect of 50% or more. The effect is printed as a negative number. For the sample, strong results were picked, then their nearest neighbours and some compounds at random.

target: human ether-à-go-go-related gene (hERG) potassium channel (human, UniProt Q12809); test: primary screen, population patch clamp on CHO cells stably expressing hERG; higher = less effect of the substance
Sequence (Q12809 whole entry, looked up): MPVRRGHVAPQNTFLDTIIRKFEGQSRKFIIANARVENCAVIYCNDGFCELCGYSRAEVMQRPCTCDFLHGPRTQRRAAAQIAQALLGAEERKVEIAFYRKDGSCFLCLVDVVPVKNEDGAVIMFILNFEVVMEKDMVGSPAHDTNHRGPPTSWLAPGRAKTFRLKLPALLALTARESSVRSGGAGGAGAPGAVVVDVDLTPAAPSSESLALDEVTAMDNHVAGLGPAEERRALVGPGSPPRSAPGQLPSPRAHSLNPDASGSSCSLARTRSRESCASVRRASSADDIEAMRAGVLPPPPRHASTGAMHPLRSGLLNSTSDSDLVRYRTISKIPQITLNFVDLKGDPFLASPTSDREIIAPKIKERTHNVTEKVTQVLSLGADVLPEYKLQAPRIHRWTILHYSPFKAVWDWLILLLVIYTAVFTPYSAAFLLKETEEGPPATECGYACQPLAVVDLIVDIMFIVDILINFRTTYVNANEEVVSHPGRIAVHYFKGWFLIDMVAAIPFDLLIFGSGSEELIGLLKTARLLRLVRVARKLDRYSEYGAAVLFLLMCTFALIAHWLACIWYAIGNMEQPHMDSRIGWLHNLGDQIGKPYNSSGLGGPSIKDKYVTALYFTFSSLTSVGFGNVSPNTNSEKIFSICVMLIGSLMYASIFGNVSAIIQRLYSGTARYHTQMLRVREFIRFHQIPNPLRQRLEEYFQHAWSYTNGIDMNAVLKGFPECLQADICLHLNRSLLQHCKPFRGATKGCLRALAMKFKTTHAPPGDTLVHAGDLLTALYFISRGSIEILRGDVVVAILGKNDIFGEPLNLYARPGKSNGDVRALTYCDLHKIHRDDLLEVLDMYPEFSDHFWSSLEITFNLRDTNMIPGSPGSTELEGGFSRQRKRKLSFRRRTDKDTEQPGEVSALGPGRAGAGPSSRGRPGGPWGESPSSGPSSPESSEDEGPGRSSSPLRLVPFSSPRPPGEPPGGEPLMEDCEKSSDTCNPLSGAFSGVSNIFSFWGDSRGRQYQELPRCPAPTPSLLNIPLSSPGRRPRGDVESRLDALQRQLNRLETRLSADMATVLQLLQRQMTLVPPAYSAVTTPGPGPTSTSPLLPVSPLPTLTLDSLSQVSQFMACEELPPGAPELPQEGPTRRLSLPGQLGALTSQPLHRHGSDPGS
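Note: peak tail current of the secondary pulse compared with the same well before compound.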

Structure (SMILES)	hERG current change (%, negative = inhibition) at 10uM
O=C(c1cc(-c2ccccc2)nc2ccccc12)N1CCN(c2ccccc2O)CC1	-10.9%
Cn1ncc2c(Nc3cccc(C(=O)O)c3)ncnc21	6.66%
O=S(=O)(Nc1ccc2ccccc2c1)c1ccccc1	1.5%
O=C(CCC1CCN(Cc2ccccc2Cl)CC1)NC1CC1	-23.2%
O=C(C1CCCN(c2nnc(-n3cccc3)s2)C1)N1CCN(c2ccccc2)CC1 (stereo not shown)	-47%
FC(F)(F)c1cc(N2CCN(Cc3ccccc3)CC2)c2ccccc2n1	10.9%
COc1ccc(CN(C)C(=O)CCCNC(=O)c2ccc(Cl)cc2)cc1	-26.6%
COC(=O)c1cc2c(N)c(C(=O)c3ccc(Cl)cc3)sc2nc1C(OC)OC	-69.6%
COc1ccccc1NC(=O)c1cc(N)cc(C(=O)Nc2ccccc2OC)c1	-50.6%
O=C1NC(=O)C(CCc2ccncc2)(CCc2ccccn2)C(=O)N1c1ccc(Br)cc1 (stereo not shown)	-75.6%
Cc1cc2nnc(SCC(=O)NCc3cccs3)n2c(N)n1	-8.37%
CCN(CC)N=Nc1cccc(NC(C)=O)c1	0.363%
CCCC(=O)Nc1nnc(SCC(=O)NCc2cccs2)s1	8.39%
O=C(CC1C(=O)CCCC1=O)c1ccccc1	25.1%
CC(CNC(=O)c1ccc(N)cc1)NC(=O)c1ccc(N)cc1 (stereo not shown)	9.03%
COC(=O)c1c(NC(=O)/C=C/c2ccco2)sc2c1CCC2	17.6%
CCN(CC(=O)NCc1ccc(Cl)cc1)C(=O)CCC(=O)c1ccc(C)cc1	-66.5%
O=C(NCCc1ccc(C(F)(F)F)cc1)C1CCC(=O)N(CCCN2CCCC2=O)C1 (stereo not shown)	13.1%
CCCCn1nnc(NC(=O)c2ccc([N+](=O)[O-])cc2Cl)n1	-31.1%
CCOC(=O)C1CCCN(C(=O)CS(=O)(=O)Cc2ccccc2)C1 (stereo not shown)	15.3%
Cc1cccc(CCNC(=O)Cn2ncc3c([nH]c4ccccc43)c2=O)c1	14.2%
Cc1cc(OCC(=O)NCc2cccnc2)c2c3c(c(=O)oc2c1)CCCC3	-40.1%
O=C(Nc1ccccc1)NC1(C(=O)N2CCN(C(=O)c3ccco3)CC2)CCCCC1	0.526%

Structure (SMILES)	hERG current change (%, negative = inhibition) at 10uM
CCn1c2ccccc2c2cc(/C=N/n3cnnc3)ccc21	-13.4%
O=C(CN1C(=O)C2C3C=CC(C3)C2C1=O)N1CC=C(c2ccccc2)CC1 (stereo not shown)	-10.1%
Cc1cc(/C(O)=C2\C(=O)C(=O)N(CCN(C)C)C2c2ccncc2)ccc1OCc1ccccc1 (stereo not shown)	3.21%
CCOC(=O)C1CCN(C(C(=O)NC2CCCC2)c2ccc(C)cc2)CC1 (stereo not shown)	-21.8%
Cc1cc(OCC(=O)NCc2ccncc2)c2c(C)c(C)c(=O)oc2c1	-40.6%
Cc1cccc(OCC(O)Cn2ccnc2C)c1 (stereo not shown)	-9.12%
CN1CCN(c2nc(-c3ccccn3)nc3ccccc23)CC1	-51.4%
NC(=O)C1CCN(C(=O)/C(=C/c2ccco2)NC(=O)c2ccccc2)CC1	11.2%
O=C(c1ccccc1-c1nc2ccccc2[nH]1)N1CCOCC1	-5.47%
O=C(O/N=C1\CCCc2ccccc21)C1CC1	14.4%
OCCNc1c2ccccc2nc2ccccc12	-31%
Cc1cc(C(=O)NCc2cccc(Cl)c2)c2ccccc2n1	15.8%
S=C(Nc1ccc(Br)cc1)Nc1ccc2c(c1)OCCO2	20.5%
O=C(c1cc(-c2cccnc2)nc2ccccc12)N1CCN(S(=O)(=O)c2cccs2)CC1	-64.3%
Cc1ccc(SCCCCN2CCOCC2)cc1.Cl	-24.6%
COc1cc(OC)cc(C(=O)NCC2CCCN(Cc3cccc(C(C)=O)c3)C2)c1 (stereo not shown)	-25.3%
Cc1ccc(C(=O)NC2CCCN(c3ccc(C(F)(F)F)cn3)C2)cn1 (stereo not shown)	-2.75%
C/C(Cn1cnc([N+](=O)[O-])n1)=N\NC(=O)c1ccccc1O	8.06%
CCOc1ccc(CN2CCNC(=O)C2CC(=O)NCc2cc(C)n(C)n2)cc1 (stereo not shown)	-1.95%
CCCn1c(=O)c(C(=O)c2ccccc2)nc2ccccc21	-27.4%
CCOc1ccccc1CN1CCN(Cc2cn(C)nc2-c2ccccc2)CC1CCO (stereo not shown)	-65.6%
C/C(=N/NC(=O)CNC(=O)c1ccco1)c1ccco1	2.11%
Cc1nnsc1SCC(=O)O	-0.15%

Structure (SMILES)	hERG current change (%, negative = inhibition) at 10uM
CC12CCC(=O)N1C(C(=O)OCC(=O)Nc1cccc(S(=O)(=O)N3CCCCCC3)c1)CS2 (stereo not shown)	-86.8%
CC1CN(C(=O)C(C)OC(=O)c2ccc3ncsc3c2)CC(C)O1 (stereo not shown)	20.1%
COc1cc(/C=N/NC(=O)C(=O)NCC2CCCO2)cc(Cl)c1O (stereo not shown)	31.8%
CCOC(=O)C1(O)CC(C)=NN1C(=O)c1cccc(Br)c1 (stereo not shown)	25.9%
CC(=O)Nc1n[nH]c(-c2ccc(C)cc2)c1C	4.49%
C=CCSc1nnnn1-c1ccc(OC)cc1	-20%
O=C(Nc1cc(Cl)ccc1O)c1cc(-c2ccco2)on1	8.36%
CC1CCN(CCCNC(=O)CN2C(=O)CSc3ccc(S(=O)(=O)N4CCOCC4)cc32)CC1	6.31%
Cc1cc(C(=O)CN2C(=O)NC3(CCCc4ccccc43)C2=O)c(C)n1C (stereo not shown)	-13.5%
CCn1ccnc1CN(C)Cc1nc(Cc2cccc(C(F)(F)F)c2)no1	-60.8%
Cc1ccc(C(=O)N/C(=C\c2ccc(F)cc2)C(=O)NCCCn2ccnc2)cc1	-77.5%
CC(C)C[C@H](NC(=O)C1(c2ccccc2)CCN(C(=O)OC(C)(C)C)CC1)C(=O)N1CCC[C@H]1C(=O)O	9.37%
O=C(CN1CCN(S(=O)(=O)c2ccc(Cl)cc2)CC1)NC1CC1	1.82%
COC(=O)c1ccc(CN2CCC(n3nccc3NC(=O)C3CC3)CC2)cc1	-55.6%
CC1CCCCC1NC(=O)CC1Oc2ccccc2NC1=O (stereo not shown)	0.244%
O=C(NCc1ccccc1Cl)c1cc2c(s1)CS(=O)(=O)C2	-4.86%
CCN(CC)C(=O)C1CCCN(c2ccc([N+](=O)[O-])cc2/C=N/NC(=O)c2cccc(O)c2)C1 (stereo not shown)	-16.9%
Cc1cc(C)cc(NC(=O)CSc2ccc(-c3ccco3)nn2)c1	-28.8%
COc1ccc(C2=CC(=O)CC(c3ccc(F)cc3)C2)cn1 (stereo not shown)	-61.1%
NC(=O)c1ccc(NCc2ccco2)c([N+](=O)[O-])c1	6.16%
O=C(O)CCN1C(=O)CC(N2C(=O)/C(=C/c3ccc(Cl)cc3)SC2=S)C1=O (stereo not shown)	18.8%
CN1CCN(C(=O)CSc2ccc(Cl)cc2)CC1	6.35%
CCc1cccc(C)c1NC(=O)C1CCCN(S(C)(=O)=O)C1 (stereo not shown)	23.6%

Structure (SMILES)	hERG current change (%, negative = inhibition) at 10uM
COc1cc(OC)cc(C(=O)N2CCN(Cc3ccccc3[N+](=O)[O-])CC2)c1.O=C(O)C(=O)O	-46.5%
CCS(=O)(=O)c1ccc(C(=O)Nc2cccc(Cl)c2)c(Cl)c1Cl	-3.97%
CCN(CCCNC(=O)CCC(=O)N1CCOc2ccccc21)Cc1ccccc1	-62.5%
Nc1[nH]nc2nc3ccccc3cc12	23%
CC12CN3CC(C)(CN(C1)C3c1cccnc1)C2=O (stereo not shown)	-0.24%
Cc1ccc(C)c(N2CCN(S(=O)(=O)c3ccc4c(c3)NC(=O)CO4)CC2)c1	12.7%
CN1CCN(c2ccc([N+](=O)[O-])cc2/C=N/NC(=O)c2cccc([N+](=O)[O-])c2)CC1	-54%
Cc1ccc(CNC(=O)c2ccc(N3CCc4ccccc43)c([N+](=O)[O-])c2)cc1	3.31%
Cc1cccc(Nc2nc(N)nc(CSC(=S)N3CCOCC3)n2)c1	-0.689%
Cc1nn(Cc2ccc(C(=O)NC3CCCCC3)o2)c(C)c1Br	-34.6%
CCc1cc(C(=O)N2CCCC(CNC(=O)c3ccc(-c4ccccc4)cc3)C2)no1 (stereo not shown)	-58.1%
CC(C)C[C@@H](C(=O)N[C@@H](C(=O)O)c1ccccc1)N1C(=O)N2CCc3c([nH]c4ccccc34)[C@@]2(C)C1=O	-6.67%
CC(Sc1ncn[nH]1)C(=O)Nc1ccc(Cl)cn1 (stereo not shown)	2.06%
O=C(NCC(=O)N(CCc1ccccc1)C(C(=O)NC1CCCCC1)c1ccncc1)c1ccco1 (stereo not shown)	-54.6%
Cc1ccc(C)c(N2CCN(CCCNC(=O)Cn3cccc3C(=O)c3ccccc3C)CC2)c1	-74%
CCC(C)NC(=O)c1cn(CCOC)c(=O)c2c1c1ccccc1n2C (stereo not shown)	20.4%
Cc1cccc(C(=O)Nc2ccccc2SCC(=O)Nc2ccc(C)c(Cl)c2)c1	28.5%
Cn1c(=O)c(=O)n(C)c2cc(N3CCCCC3)c(NS(=O)(=O)c3ccc(Br)cc3)cc21	-65.1%
COc1ccc(C(=O)NCc2ccc(-c3nc4ccccc4s3)cc2)cc1	10.1%
Cc1sc2ncnc(NCC3(N4CCOCC4)CCCCC3)c2c1C	-71.1%
Cc1cc(C)c(OCCOCCN2CCN(C)CC2)c(Cl)c1.O=C(O)C(=O)O	-5.21%
Cc1ccc2nc(SCc3ccc([N+](=O)[O-])cc3)nc(C)c2c1	0.901%
